# From PubChem
# Sampled rows, rich in hits. Any-hit rate of the full collection: about 3.7%.
# BoNT A protease: inhibitors of Botulinum neurotoxin A light chain protease | multiplex microsphere protease substrate cleavage, flow cytometry | inhibition, % at 10 µM | 0.17% of 360,000 active | AID 588499; note: plate controls were buffer without enzyme for full effect and enzyme alone for no effect
# BoNT F protease: inhibitors of Botulinum neurotoxin F light chain protease | inhibition, % at 10 µM | Multiplex microsphere protease cleavage assay, flow cytometry | 0.22% of 360,000 active; in the data active = inhibition above about 35%, passing the limit was not always enough; inconclusive = no clear call, values can overlap the other calls; note: plate controls were buffer without enzyme for full effect and enzyme alone for no effect
# Anthrax LF prot: blocks Bacillus anthracis lethal factor protease | 0.12% of 360,000 active | P15917 | inhibition, % at 10 µM | multiplex microsphere protease cleavage assay, LF | AID 588501; note: plate controls were buffer without enzyme for full effect and enzyme alone for no effect
# Target sequence (P15917 whole entry, looked up): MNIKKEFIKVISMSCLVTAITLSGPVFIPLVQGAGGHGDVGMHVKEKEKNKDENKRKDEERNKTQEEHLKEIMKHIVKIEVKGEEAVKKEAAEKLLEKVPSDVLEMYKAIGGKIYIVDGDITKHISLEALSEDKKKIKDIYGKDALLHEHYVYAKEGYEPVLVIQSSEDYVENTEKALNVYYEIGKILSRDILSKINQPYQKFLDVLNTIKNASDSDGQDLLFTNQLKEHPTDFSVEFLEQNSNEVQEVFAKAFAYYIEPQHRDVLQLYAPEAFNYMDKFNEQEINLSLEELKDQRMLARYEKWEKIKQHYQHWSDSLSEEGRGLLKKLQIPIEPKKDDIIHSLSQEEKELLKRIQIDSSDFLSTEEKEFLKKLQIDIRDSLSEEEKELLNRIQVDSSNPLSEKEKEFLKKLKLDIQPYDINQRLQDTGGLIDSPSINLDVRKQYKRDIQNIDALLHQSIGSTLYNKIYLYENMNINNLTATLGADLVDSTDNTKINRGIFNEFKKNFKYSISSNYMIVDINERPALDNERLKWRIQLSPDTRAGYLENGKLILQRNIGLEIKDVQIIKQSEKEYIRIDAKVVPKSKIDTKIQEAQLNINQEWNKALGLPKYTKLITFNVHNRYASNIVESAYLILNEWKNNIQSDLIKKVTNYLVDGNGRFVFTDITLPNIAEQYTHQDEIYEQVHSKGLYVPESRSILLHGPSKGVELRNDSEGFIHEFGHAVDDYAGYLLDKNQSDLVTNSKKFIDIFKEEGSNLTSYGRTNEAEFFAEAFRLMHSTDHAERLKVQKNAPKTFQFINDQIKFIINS
# MazF activator: increases E. coli MazEF RNase cleavage of RNA; FAM/BHQ RNA-DNA oligo cleavage fluorescence, 5 h; activation, % at 20 µM; AID 504720; 0.32% of 350,000 active; in the data active = activation above about 50%
# Bead autofluor: counter-screen for toxin protease inhibitors: compound fluorescence; compound autofluorescence counterscreen, microsphere flow cytometry; stronger effect = higher value; fluorescence intensity (concentration not given with the values); 3.1% of 360,000 active; AID 624483; in the data active = fluorescence intensity above about 16000; inconclusive = no clear call, values can overlap the other calls
# * hit, by the source's call; ? = inconclusive; . = not tested or not shown. Cut-off read from the data, not from the text of the source, unless noted: active = inhibition above about 30%; inconclusive = no clear call, values can overlap the other calls; inactive = below that.
SMILES,BoNT A protease,BoNT F protease,Anthrax LF prot,MazF activator,Bead autofluor
CN(C)C(CNC(=O)C1CCN(S(=O)(=O)c2ccccc2C(F)(F)F)CC1)Cc1ccccc1 (stereo not given),2,5,-1,-2,4927
COC(=O)C(O)(c1ccc(NC(=S)NC(=O)c2ccccc2)cc1)C(F)(F)F (stereo not given),-3,-3,-1,-6,16903*
COc1ccccc1-n1c(-c2ccoc2)nc2ccccc2c1=O,0,-10,-3,5,2217
CC1CCCCN1C(=O)NC12CC3CC(CC(C3)C1)C2 (stereo not given),0,2,0,2,22908*
Cn1c(=O)cc(OCC(=O)N2CCN(c3cccc(C(F)(F)F)c3)CC2)c2ccccc21,2,1,-5,-5,20645*
Cc1cc(N2CCN(S(=O)(=O)c3ccc4c(c3)OCCO4)CC2)n2ncnc2n1,-1,0,-1,6,23595*
O=C1COc2ccc(C(=O)COC(=O)/C=C/c3ccc(Br)o3)cc2N1,-2,-2,0,-28,6287
COC(=O)Nc1ccc2c(c1)N(C(=O)CCN1CCN3CCCC3C1)c1ccccc1CC2 (stereo not given),1,?,4,8,4356
O=[N+]([O-])c1cccc(/C=C2\CCc3cnn(C4CCS(=O)(=O)C4)c32)c1 (stereo not given),0,1,5,12,3992
O=C1CC2CC1C(C(=O)O)C2C(=O)O (stereo not given),-1,5,-9,-1,3796
Cc1nc2ccccc2n1CCc1nc2c3ccccc3nc(=S)n2[nH]1,?,-4,0,3,23484*
CC(NC(=O)c1ccc2c(c1)OCO2)C(c1cccs1)N1CCN(c2ccccc2)CC1 (stereo not given),-1,-2,0,-1,4447
COc1cccc(-c2ncc3ccccc3c2COC(=O)c2ccco2)c1,0,5,1,1,3756
CCOC(=O)c1ccc(Oc2coc3cc(O)ccc3c2=O)cc1,-11,?,-6,-2,5788
O=C(NCCO)/C(=C\c1ccco1)NC(=O)c1cccs1,1,5,-7,-30,3989
O=S(=O)(Nc1ccc2c(c1)nc1n2CCOC1)c1ccccc1,6,12,2,-8,19895*
Nc1nnnn1CC(=O)OCc1cccc(Br)c1,?,-2,-1,-3,23207*
C=C(C)C1CC=C(C)/C(=N/NC(=O)c2ccc(NC(=O)CCC)cc2)C1 (stereo not given),?,-4,0,5,16939*
COc1ccc(C(=O)CSc2nc(N)nc(SC)c2C#N)cc1,6,10,-3,-22,19201*
COc1c(C)cc(S(=O)(=O)N2CCCC2)c(C)c1C,-2,-5,-2,4,17139*
Cc1ccc(C)c(NC(=O)c2ccccc2C(=O)c2ccccc2)c1,0,-2,-4,.,4911
CCCNC(=O)C1(C)CCCN(C(=O)Cc2ccc(OC)c(OC)c2)C1 (stereo not given),0,-1,-2,.,4102
Cc1ccc(S(=O)(=O)NCc2ccccc2)cc1C(=O)NCC(=O)Nc1c(C)cccc1C,0,6,-6,2,3718
CCN(CC)S(=O)(=O)c1cc(C(=O)Oc2ccccc2OC)ccc1OC,1,4,3,4,22741*
Cc1cc(S(=O)(=O)N2CCCCC2CCNC(=O)C(=O)NCC2CCCO2)ccc1F (stereo not given),0,-4,2,-3,5594
SMILES,BoNT A protease,BoNT F protease,Anthrax LF prot,MazF activator,Bead autofluor
Cc1ccc(/C=N/Nc2ccc3c(C(F)(F)F)cc(C(F)(F)F)nc3n2)cc1,0,-10,-1,285*,2729
CCOC(=O)N1CCN(S(=O)(=O)c2ccc(C(=O)Nc3sc4c(c3C(=O)OC)CCN(C)C4)cc2)CC1,1,10,-2,295*,5246
CC(NC(=O)c1cc(S(=O)(=O)N2CCCC2)ccc1Cl)c1ccccn1 (stereo not given),0,-6,11,2,9222
CCCC(=O)Oc1ccc(C2NC(=O)c3ccccc3O2)cc1 (stereo not given),.,.,.,1,.
CCN(CC)S(=O)(=O)c1cc(C(=O)Oc2cccc(-c3cnc4ccccc4n3)c2)ccc1OC,0,-3,-2,-13,2256
OC(c1cc(F)cc(Cl)c1)c1ncc(-c2ccc(Cl)cc2)[nH]1 (stereo not given),0,-8,-5,.,3681
CNC1(C)[C@H]2CC[C@H](C2)C1(C)C (stereo not given in full),0,-9,7,9,6315
COCCNC(=O)c1noc2c1CCc1cc(OC)ccc1-2,-1,-1,-1,-4,9948
CN(C)c1ccc(NC(=O)CSc2nc(C3CC3)nc3ccccc23)cc1,-1,-3,-1,8,5405
